For some assays here: Results with a measured potency or affinity are listed apart.
How the values were obtained:
[1] = polyglutamine-triggered caspase-3 activation inhibitors, cell-based (AID 1583); settings: polyglutamine-induced caspase-3 activation, cell assay; stronger effect = higher value;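 tested at 10 µM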
[2] = suppressors of polyQ aggregation in yeast, 75Q-TubU reporter (AID 1593); settings: Yeast 75Q polyglutamine aggregation reporter
[3] = rescue of polyQ-huntingtin neuronal dysfunction in worms, whole organism, C. elegans mechanosensory neurons, N-terminal huntingtin (AID 1599); settings: touch response, stronger effect = higher value
[4] = inhibitors of mitochondrial cytochrome c release, biochemical, purified mitochondria (AID 1603); settings: stronger effect = lower value;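 further: mouse liver mitochondria challenged with calcium chloride; signal normalized to the plate average as 100%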
[5] = inhibitors of polyQ protein aggregation (AID 1604); settings: polyglutamine-induced protein aggregation inhibition assay; stronger effect = higher value; tested at 2.5 µM

Q: For CCN(CC)CCOC(=O)C(c1ccccc1)c1ccccc1, which inhibition [1] is on record?
A: 11.6%

Q: What about the score [2] of the same molecule?
A: 0.88

Q: What about the rescue above control [3] of the same molecule?
A: 8.76

Q: And the cytochrome c release ratio [4]?
A: 1.09

Q: And the inhibition of aggregation [5]?
A: 66.7%

Q: Which inhibition [1] does the source give for CC(=O)OCC(COC(C)=O)OC(C)=O here?
A: 0.15%

Q: What about the score [2] of the same molecule?
A: 1.44

Q: What about the rescue above control [3] of the same molecule?
A: -1.97

Q: And the cytochrome c release ratio [4]?
A: 1.1

Q: What about the inhibition of aggregation [5] of the same molecule?
A: 72.7%

Q: Which inhibition [1] does the source give for Nc1nc2c(c(=O)[nH]1)N(C=O)C(CNc1ccc(C(=O)N[C@@H](CCC(=O)O)C(=O)O)cc1)CN2 (stereo not given in full) here?
A: 16.8%

Q: And the score [2]?
A: 2.89

Q: And the rescue above control [3]?
A: -4.97

Q: What about the cytochrome c release ratio [4] of the same molecule?
A: 1.12

Q: What about the inhibition of aggregation [5] of the same molecule?
A: 35%

Q: With C=CCSCC1Nc2cc(Cl)c(S(N)(=O)=O)cc2S(=O)(=O)N1 (stereo not given) as the molecule, how does the inhibition [1] read?
A: -19.5%

Q: What about the score [2] of the same molecule?
A: 0.96

Q: And the rescue above control [3]?
A: 4.12

Q: What about the cytochrome c release ratio [4] of the same molecule?
A: 0.99

Q: And the inhibition of aggregation [5]?
A: -7.48%

Q: With Nc1nccs1 as the molecule, how does the inhibition [1] read?
A: 9.3%

Q: What about the score [2] of the same molecule?
A: 1.44

Q: And the rescue above control [3]?
A: -9.08

Q: What about the cytochrome c release ratio [4] of the same molecule?
A: 0.95

Q: What about the inhibition of aggregation [5] of the same molecule?
A: 30.7%

Q: Which inhibition [1] does the source give for Cn1c([N+](=O)[O-])cnc1COC(N)=O here?
A: -0.12%

Q: What about the score [2] of the same molecule?
A: 1.29

Q: And the rescue above control [3]?
A: 8.28

Q: And the cytochrome c release ratio [4]?
A: 0.98

Q: What about the inhibition of aggregation [5] of the same molecule?
A: 44.8%

Q: Which inhibition [1] does the source give for C=CCc1ccc(O)c(OC)c1 here?
A: -5.5%

Q: And the score [2]?
A: 1.31

Q: What about the rescue above control [3] of the same molecule?
A: 11.4

Q: What about the cytochrome c release ratio [4] of the same molecule?
A: 1.29

Q: What about the inhibition of aggregation [5] of the same molecule?
A: 81.4%

Q: With Nc1ccc(S(=O)(=O)Nc2nccs2)cc1 as the molecule, how does the inhibition [1] read?
A: 6.1%

Q: What about the score [2] of the same molecule?
A: 1.37

Q: What about the rescue above control [3] of the same molecule?
A: -1.24

Q: And the cytochrome c release ratio [4]?
A: 0.85

Q: What about the inhibition of aggregation [5] of the same molecule?
A: 66.2%

Q: With CCN(CC)CCNC(=O)COc1ccc(OC)cc1 as the molecule, how does the inhibition [1] read?
A: 62%

Q: What about the score [2] of the same molecule?
A: 1.13

Q: What about the rescue above control [3] of the same molecule?
A: -1.97

Q: And the cytochrome c release ratio [4]?
A: 0.98

Q: And the inhibition of aggregation [5]?
A: 72.2%

Q: With O=C(O)c1cc(=O)c2ccccc2o1 as the molecule, how does the inhibition [1] read?
A: 6.16%

Q: And the score [2]?
A: 1.58

Q: And the rescue above control [3]?
A: -0.59

Q: What about the cytochrome c release ratio [4] of the same molecule?
A: 0.94

Q: And the inhibition of aggregation [5]?
A: 87.2%

Q: Which inhibition [1] does the source give for Nc1ccc(S(N)(=O)=O)cc1 here?
A: -14.5%

Q: What about the score [2] of the same molecule?
A: 1.26

Q: What about the rescue above control [3] of the same molecule?
A: 0.93

Q: What about the cytochrome c release ratio [4] of the same molecule?
A: 1.06

Q: And the inhibition of aggregation [5]?
A: 81.5%

Q: For OC[C@H]1O[C@@H](O[C@@H]2[C@@H](CO)O[C@](O)(CO)[C@H]2O)[C@H](O)[C@@H](O)[C@H]1O, which inhibition [1] is on record?
A: -7.91%

Q: What about the score [2] of the same molecule?
A: 1.23

Q: What about the rescue above control [3] of the same molecule?
A: -9.67

Q: What about the cytochrome c release ratio [4] of the same molecule?
A: 1.19

Q: And the inhibition of aggregation [5]?
A: 51.2%

Q: Which inhibition [1] does the source give for CCN(CC)CCOCCOC(=O)C1(c2ccccc2)CCCC1 here?
A: -3.33%

Q: And the score [2]?
A: 1.27

Q: What about the rescue above control [3] of the same molecule?
A: -4.04

Q: What about the cytochrome c release ratio [4] of the same molecule?
A: 0.8

Q: What about the inhibition of aggregation [5] of the same molecule?
A: 94.4%

Source: PubChem BioAssay
